# Experimental data published in PubChem BioAssay AID1159580 (chemical genetic matrix, 2015).
# In all, about 5,500 compounds went through this assay and about 2,000 (36%) were called active. About 18% were inconclusive and are not listed. Cut-off read from the data, not from the text of the source: active = normalized growth mostly below about 0.91 (no sharp cut-off); inconclusive = no clear call, values can overlap the other calls; inactive = mostly above about 0.92. Some of the results follow.
# Assay: chemical genetic growth profiling, strain panel (AID 1159580);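 note: tested at 20 µM; growth read once vehicle control cultures reached saturation at 30 °C; 1 = growth at the plate median or of vehicle wells; lower values mean less growth of the strain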
# Details: growth OD
structure (smiles),measurement,setting,value
O=C(O)/C=C/C=C/c1ccccc1,normalized growth,"S. cerevisiae deletion strains, locus YJR066W, strain TOR1, active compounds read low",0.162 (active)
same,normalized growth,"S. cerevisiae deletion strains, locus YKL009W, strain mrt4, active compounds read low",0.784 (active)
same,normalized growth,"S. cerevisiae deletion strains, locus YKL068W, active compounds read low",0.854 (active)
same,normalized growth,"S. cerevisiae deletion strains, locus YKL085W, strain MDH1 (second series), active compounds read low",0.773 (active)
same,normalized growth,"S. cerevisiae deletion strains, locus YKL085W, strain MDH1, active compounds read low",0.773 (active)
same,normalized growth,"S. cerevisiae deletion strains, locus YKL160W, strain elf1, active compounds read low",0.831 (active)
same,normalized growth,"S. cerevisiae deletion strains, locus YKR001C, strain vps1, active compounds read low",0.792 (active)
same,normalized growth,"S. cerevisiae deletion strains, locus YKR026C, strain gcn3, active compounds read low",0.808 (active)
same,normalized growth,"S. cerevisiae deletion strains, locus YKR091W, strain srl3, active compounds read low",0.83 (active)
same,normalized growth,"S. cerevisiae deletion strains, locus YLL001W, strain dnm1, active compounds read low",0.782 (active)
same,normalized growth,"S. cerevisiae deletion strains, locus YLL026W, active compounds read low",0.831 (active)
same,normalized growth,"S. cerevisiae deletion strains, locus YLL041C, strain sdh2, active compounds read low",0.829 (active)
same,normalized growth,"S. cerevisiae deletion strains, locus YLR027C, strain aat2, active compounds read low",0.827 (active)
same,normalized growth,"S. cerevisiae deletion strains, locus YLR039C, strain RIC1, active compounds read low",0.832 (inactive)
same,normalized growth,"S. cerevisiae deletion strains, locus YLR058C, strain SHM2, active compounds read low",0.98 (inactive)
same,normalized growth,"S. cerevisiae deletion strains, locus YLR102C, strain apc9, active compounds read low",0.932 (inactive)
same,normalized growth,"S. cerevisiae deletion strains, locus YLR113W, strain HOG1, active compounds read low",0.26 (active)
same,normalized growth,"S. cerevisiae deletion strains, locus YLR221C, strain rsa3, active compounds read low",0.778 (active)
same,normalized growth,"S. cerevisiae deletion strains, locus YLR258W, strain gsy2, active compounds read low",0.817 (active)
same,normalized growth,"S. cerevisiae deletion strains, locus YLR262C, strain YPT6 (second series), active compounds read low",0.518 (active)
same,normalized growth,"S. cerevisiae deletion strains, locus YLR262C, strain YPT6, active compounds read low",0.886 (inactive)
same,normalized growth,"S. cerevisiae deletion strains, locus YLR268W, strain sec22, active compounds read low",0.887 (inactive)
same,normalized growth,"S. cerevisiae deletion strains, locus YLR320W, strain mms22, active compounds read low",0.771 (active)
same,normalized growth,"S. cerevisiae deletion strains, locus YLR330W, strain CHS5, active compounds read low",0.952 (inactive)
same,normalized growth,"S. cerevisiae deletion strains, locus YLR342W, strain FKS1 (second series), active compounds read low",0.882 (inactive)
same,normalized growth,"S. cerevisiae deletion strains, locus YLR342W, strain FKS1, active compounds read low",0.812 (active)
same,normalized growth,"S. cerevisiae deletion strains, locus YLR357W, strain rsc2, active compounds read low",0.732 (active)
same,normalized growth,"S. cerevisiae deletion strains, locus YLR370C, strain arc18, active compounds read low",0.813 (active)
same,normalized growth,"S. cerevisiae deletion strains, locus YLR371W, strain rom2, active compounds read low",0.913 (inactive)
same,normalized growth,"S. cerevisiae deletion strains, locus YLR384C, strain iki3, active compounds read low",0.827 (active)
same,normalized growth,"S. cerevisiae deletion strains, locus YLR418C, strain cdc73, active compounds read low",0.859 (inactive)
same,normalized growth,"S. cerevisiae deletion strains, locus YML016C, strain PPZ1, active compounds read low",0.994 (inactive)
same,normalized growth,"S. cerevisiae deletion strains, locus YML032C, strain rad52, active compounds read low",0.908 (inactive)
same,normalized growth,"S. cerevisiae deletion strains, locus YML120C, strain ndi1, active compounds read low",0.822 (active)
same,normalized growth,"S. cerevisiae deletion strains, locus YML124C, strain tub3, active compounds read low",0.917 (active)
same,normalized growth,"S. cerevisiae deletion strains, locus YMR058W, strain fet3, active compounds read low",0.793 (active)
same,normalized growth,"S. cerevisiae deletion strains, locus YMR078C, strain ctf18, active compounds read low",0.9 (active)
same,normalized growth,"S. cerevisiae deletion strains, locus YMR125W, strain sto1, active compounds read low",0.857 (active)
same,normalized growth,"S. cerevisiae deletion strains, locus YMR129W, active compounds read low",0.824 (active)
same,normalized growth,"S. cerevisiae deletion strains, locus YMR205C, strain PFK2, active compounds read low",0.826 (active)
same,normalized growth,"S. cerevisiae deletion strains, locus YMR223W, strain ubp8, active compounds read low",0.934 (inactive)
same,normalized growth,"S. cerevisiae deletion strains, locus YMR231W, strain pep5, active compounds read low",0.835 (active)
same,normalized growth,"S. cerevisiae deletion strains, locus YMR307W, strain GAS1, active compounds read low",0.924 (inactive)
same,normalized growth,"S. cerevisiae deletion strains, locus YNL067W, strain RPL9B, active compounds read low",0.954 (inactive)
same,normalized growth,"S. cerevisiae deletion strains, locus YNL071W, strain lat1, active compounds read low",0.775 (active)
same,normalized growth,"S. cerevisiae deletion strains, locus YNL153C, strain GIM3, active compounds read low",0.952 (inactive)
same,normalized growth,"S. cerevisiae deletion strains, locus YNL183C, strain NPR1, active compounds read low",0.168 (active)
same,normalized growth,"S. cerevisiae deletion strains, locus YNL209W, strain ssb2, active compounds read low",0.863 (active)
same,normalized growth,"S. cerevisiae deletion strains, locus YNL233W, strain BNI4, active compounds read low",0.949 (inactive)
same,normalized growth,"S. cerevisiae deletion strains, locus YNL248C, strain rpa49, active compounds read low",0.832 (active)
same,normalized growth,"S. cerevisiae deletion strains, locus YNL250W, strain rad50, active compounds read low",0.823 (active)
same,normalized growth,"S. cerevisiae deletion strains, locus YNL271C, strain bni1, active compounds read low",0.772 (active)
same,normalized growth,"S. cerevisiae deletion strains, locus YNL298W, strain CLA4, active compounds read low",0.692 (active)
same,normalized growth,"S. cerevisiae deletion strains, locus YNL307C, strain MCK1, active compounds read low",0.93 (inactive)
same,normalized growth,"S. cerevisiae deletion strains, locus YNL322C, strain KRE1 (second series), active compounds read low",0.746 (active)
same,normalized growth,"S. cerevisiae deletion strains, locus YNL322C, strain KRE1, active compounds read low",0.985 (inactive)
same,normalized growth,"S. cerevisiae deletion strains, locus YNR049C, strain mso1, active compounds read low",0.771 (active)
same,normalized growth,"S. cerevisiae deletion strains, locus YNR052C, strain pop2, active compounds read low",0.925 (inactive)
same,normalized growth,"S. cerevisiae deletion strains, locus YOL006C, strain TOP1, active compounds read low",1.11 (inactive)
same,normalized growth,"S. cerevisiae deletion strains, locus YOL012C, strain htz1",1.04 (inactive)
same,normalized growth,"S. cerevisiae deletion strains, locus YOL147C, strain pex11, active compounds read low",0.927 (active)
same,normalized growth,"S. cerevisiae deletion strains, locus YOR001W, strain rrp6, active compounds read low",0.794 (active)
same,normalized growth,"S. cerevisiae deletion strains, locus YOR061W, strain CKA2, active compounds read low",0.973 (inactive)
same,normalized growth,"S. cerevisiae deletion strains, locus YOR069W, strain VPS5, active compounds read low",0.974 (inactive)
same,normalized growth,"S. cerevisiae deletion strains, locus YOR070C, strain gyp1, active compounds read low",0.831 (active)
same,normalized growth,"S. cerevisiae deletion strains, locus YOR080W, strain dia2, active compounds read low",0.835 (active)
same,normalized growth,"S. cerevisiae deletion strains, locus YOR083W, strain WHI5, active compounds read low",0.808 (active)
same,normalized growth,"S. cerevisiae deletion strains, locus YOR106W, strain vam3, active compounds read low",0.793 (active)
same,normalized growth,"S. cerevisiae deletion strains, locus YOR136W, strain idh2, active compounds read low",0.938 (inactive)
same,normalized growth,"S. cerevisiae deletion strains, locus YOR144C, strain elg1, active compounds read low",0.926 (active)
same,normalized growth,"S. cerevisiae deletion strains, locus YOR184W, strain ser1, active compounds read low",0.928 (inactive)
same,normalized growth,"S. cerevisiae deletion strains, locus YOR231W, strain MKK1, active compounds read low",0.27 (active)
same,normalized growth,"S. cerevisiae deletion strains, locus YOR265W, strain rbl2, active compounds read low",0.836 (active)
same,normalized growth,"S. cerevisiae deletion strains, locus YOR270C, strain vph1, active compounds read low",0.687 (active)
same,normalized growth,"S. cerevisiae deletion strains, locus YOR290C, strain snf2, active compounds read low",0.737 (active)
same,normalized growth,"S. cerevisiae deletion strains, locus YOR316C, strain cot1, active compounds read low",0.932 (inactive)
same,normalized growth,"S. cerevisiae deletion strains, locus YPL051W, strain arl3, active compounds read low",0.83 (active)
same,normalized growth,"S. cerevisiae deletion strains, locus YPL055C, strain LGE1, active compounds read low",0.965 (inactive)
same,normalized growth,"S. cerevisiae deletion strains, locus YPL078C, strain atp4, active compounds read low",0.771 (active)
same,normalized growth,"S. cerevisiae deletion strains, locus YPL106C, strain sse1, active compounds read low",0.821 (active)
same,normalized growth,"S. cerevisiae deletion strains, locus YPL240C, strain hsp82, active compounds read low",0.806 (active)
same,normalized growth,"S. cerevisiae deletion strains, locus YPL256C, strain CLN2, active compounds read low",0.226 (active)
same,normalized growth,"S. cerevisiae deletion strains, locus YPR119W, strain clb2, active compounds read low",0.922 (active)
same,normalized growth,"S. cerevisiae deletion strains, locus YPR141C, strain kar3, active compounds read low",0.877 (active)
same,normalized growth,"S. cerevisiae deletion strains, locus YPR163C, strain tif3, active compounds read low",0.908 (active)
same,normalized growth,"S. cerevisiae deletion strains, locus YPR167C, strain met16, active compounds read low",0.926 (inactive)
same,normalized growth,"S. cerevisiae deletion strains, strain wtn01, active compounds read low",0.926 (inactive)
same,normalized growth,"S. cerevisiae strains, strain wild type, active compounds read low",0.976 (inactive)
